# Screen size: about 48,000 compounds; about 13,000 (27%) showed an effect of 50% or more. The list shows a part of the results.
# Tested on: Wolbachia pipientis
# Assay: Anti-Wolbachia Cell-Based Screen
# Assay type: functional
# Design: scale not given: in the data most compounds retested in dose-response had high values
# Conditions: 5 µM
row,SMILES,Percent Effect [%]
1,COc1cccc2cc(CNCc3ccnc(N(C)C)c3)oc12,97.53
2,CCn1cc(CN2CCCn3nc(CNS(C)(=O)=O)cc3C2)c(C)n1,-7.534
3,O=C(NC1CC1)C1CN(Cc2ccc3c(c2)OCCO3)CCN1 (stereo not drawn),-21.08
4,COc1ccc(CN(C)[C@@H]2CN(C(=O)c3cnn(C)c3)C[C@H]2O)cc1,88.16
5,FC(F)(F)c1ccnc(N2CCCN(C3CCOCC3)CC2)c1,-6.382
6,CN(C)Cc1nn(C)c2c1CN(C(=O)c1ccc[nH]1)C2.O=C(O)C(F)(F)F,-9.086
7,CS(=O)(=O)N[C@@H]1CN(Cc2ccoc2)C[C@@H]2CCCO[C@@H]21,-8.721
8,CC(=O)c1cn(CC(=O)N2CCCC(O)(CO)C2)c2ccccc12 (stereo not drawn),-9.342
9,COc1ccccc1OCc1nc(C(C)C)no1,-14.46
10,CC1(C)CCN(S(=O)(=O)N2CCCC(c3cccc(C(=O)O)c3)C2)CC1 (stereo not drawn),0.9326
11,CC(Oc1ccccc1C#N)C(=O)NC1CC1 (stereo not drawn),12.68
12,COc1ccc2c(c1)CCCN(C(C)C(=O)NC(C)C)C2 (stereo not drawn),-4.844
13,O=C(O)C(F)(F)F.c1coc(CN2CCC3(CCOCC3COCC3CC3)CC2)c1 (stereo not drawn),-46.4
14,CCS(=O)(=O)N1CCC[C@]2(C(=O)N(C)C)CN(c3ccccn3)C[C@@H]2C1.O=C(O)C(F)(F)F,-14.88
15,CCN1CCC(CNC(=O)NCc2cc(-c3ccc(C)cc3)no2)C1 (stereo not drawn),6.048
16,NC(=O)CN1CC[C@@]2(O)CCCC[C@H]2[C@@H]1c1ccc2c(c1)OCO2,128.7
17,CNS(=O)(=O)c1ccc(CCC(=O)NCc2cccc(OC)c2)cc1,110.9
18,CCS(=O)(=O)N1CCn2c(COCC3CCOCC3)cnc2C1C (stereo not drawn),-1.918
19,O=C(NCCc1cccs1)N1CCC[C@H]1CO,-11.14
20,CSc1ccccc1C(=O)N(C)C1CCCN(CCc2ccccc2)C1 (stereo not drawn),-4.554
21,O=C(O)c1ccnc(SCC(F)(F)F)c1,103
22,Cc1cccc(C2CCCN(C(=O)CN3CCC(C(N)=O)CC3)C2)c1 (stereo not drawn),-7.369

row,SMILES,Percent Effect [%]
1,Cc1nc(N(C)C)nc(NCCc2c[nH]cn2)c1C,92.29
2,CNC(=O)[C@@H]1C[C@@H](N)CN1C1CCN(c2ccccc2F)CC1,-6.416
3,CC(C)Oc1ccccc1CNC(=O)N(C)C(C)CS(C)(=O)=O (stereo not drawn),-10.62
4,Cl.O=C(CCC1CCCC1)NCCn1nc(C2CCNC2)c2nccnc21 (stereo not drawn),-7.206
5,O=C(NCCCN1CCCC1=O)c1ccc(-n2ccc3ccccc32)s1,114.9
6,CN(C)CCOCC1CN(C(=O)c2ccccn2)Cc2ccnn2C1 (stereo not drawn),-6.376
7,CC(C)OCCCNC(=O)CS(=O)(=O)Cc1ccc(Cl)c(Cl)c1,-2.776
8,CCCc1nc(C)cc(N2CCNC(C(=O)NC3CC3)C2)n1 (stereo not drawn),-8.099
9,COc1ccccc1CC(=O)NCCCN1CCCC1C(=O)N(C)C (stereo not drawn),-7.215
10,CC1(C)CN(CC(F)(F)F)CCN1CC(=O)N1CCCCC1,-2.434
11,Cc1nc(C(C)C)sc1CNC(=O)CCCN1CCCCC1,-2.668
12,CCc1cc(N2CCC(n3cc(C(=O)NCC(C)C)nn3)CC2)ncn1,-7.159
13,COCCC(=O)N1CCn2cc(CN3CCN(C)CC3)nc2C1.O=C(O)C(F)(F)F.O=C(O)C(F)(F)F,-0.4638
14,Cc1cnc(C(=O)N(C)Cc2nc(-c3ccccn3)no2)cn1,-1.871
15,Cc1cc(CN2CCc3nc(C)n(C)c(=O)c3CC2)[nH]n1,-18.21
16,OCCCNc1cccc(COC2CCCCC2)c1,117.5
17,COc1ccncc1NC(=O)C1(c2ccccc2)CC1,-4.467
18,O=C(CCc1cn[nH]c1)N1CCC(C2CCN(c3ncccn3)CC2)C1 (stereo not drawn),-3.024
19,Cc1nn(C)c(Cl)c1C(=O)NCC(c1ccsc1)N(C)C (stereo not drawn),-1.114
20,COc1cc(F)cc(NC(=O)NCc2cccc(N(C)C)n2)c1,5.244
21,Cc1nc(C2CCCN2Cc2cc(Cl)c3c(c2)OCCCO3)no1 (stereo not drawn),-4.62
22,CN(C)C[C@H]1O[C@H](Cc2cc(-c3ccccn3)on2)CC[C@@H]1O,-5.695

row,SMILES,Percent Effect [%]
1,Cc1ccc(Cl)cc1NC(=O)C1CC(=O)N(Cc2ccccn2)C1 (stereo not drawn),-6.487
2,Cc1noc(C)c1C(=O)N1CCCN(C)c2ccc(Cl)cc21,90.03
3,CC(=O)N1CCCC(C(=O)N2CCN(Cc3cc(C)on3)CC2)C1 (stereo not drawn),8.609
4,CNC(=O)[C@@H]1C[C@H](N)CN1S(=O)(=O)c1cc(Cl)c(Cl)s1,-16.04
5,CC(Cn1ccnc1)NC(=O)N1CCCN(Cc2cccs2)CC1 (stereo not drawn),98.79
6,COc1ccccc1OC1CN(C(=O)C(c2ccc(F)cc2)N(C)C)C1 (stereo not drawn),-23.44
7,CC(=O)N1CCC(NC2(Cc3cc(C(C)(C)O)on3)COC2)CC1,1.756
8,CC(C)(C)CN1CCCC(c2nccnc2Nc2cnccn2)C1 (stereo not drawn),141
9,Cc1ccnc(C2CCN(C(=O)c3cnn(C)c3)CC2)n1,85.52
10,O=C(c1ccnnc1)N1C[C@@H]2CN(c3ncccn3)C[C@@H]2C1,15.26
11,CCOc1ccc(CN2CCN(C(=O)c3cc(C4CC4)[nH]n3)CC2)cc1,100.1
12,CN(CCOCC1CC1)C(=O)Nc1ccc([S+](C)[O-])c(F)c1 (stereo not drawn),94.49
13,O=C(NCc1ccccc1)N1CCC(Oc2ncccc2Br)CC1,-0.9975
14,Cl.O=C(NCCn1nc(C2CCNC2)c2cccnc21)C1CC1 (stereo not drawn),104.4
15,Cc1nc([C@@H]2C[C@@H]3CCN(Cc4cnn(C)c4)C[C@H]3O2)sc1C,-0.8686
16,CCN1CCc2[nH]nc(C(=O)N3CCCC3C)c2C1.O=C(O)C(F)(F)F (stereo not drawn),-0.9609
17,CN(C)c1ccc(CNC(=O)NCCc2ccccn2)cn1,91.3
18,CC(C)n1[nH]c(=O)c2c1NC(=O)CC2c1cccnc1 (stereo not drawn),10.81
19,CN(C)S(=O)(=O)N1CCCC(CCC(=O)Nc2ccc(Cl)cc2)C1 (stereo not drawn),1.788
20,Cc1cc(C)n(-c2ccc(N3CCCSCC3)nc2)n1,0.3589
21,CC(C)C1CN(Cc2nccn2C)CCC(=O)N1CC1CC1 (stereo not drawn),-0.2084
22,CC(C#N)CN(C)Cc1ccc(Cl)c2cccnc12 (stereo not drawn),-6.534

row,SMILES,Percent Effect [%]
1,c1coc(CN2CC[C@@H]3O[C@@H](COCC4CCOCC4)CC[C@@H]32)c1,95.89
2,Cc1cc(Br)ccc1NCC(=O)Nc1cc(C(C)(C)C)no1,-8.877
3,CCNC(=O)C1CCN(Cc2ccc(C(=O)Nc3nnc(C)s3)cc2)C1 (stereo not drawn),100.1
4,Cc1nc(CN2CC[C@@H]3[C@@H](CCC(=O)N3CCc3c[nH]cn3)C2)co1,-20.08
5,Cc1cnc(NC2CCc3c(ccc(=O)n3C)C2)nc1 (stereo not drawn),9.132
6,Cn1cc(CN2CCC[C@]3(C(=O)O)CN(c4ncccn4)C[C@@H]3C2)cn1.O=C(O)C(F)(F)F,8.279
7,Cn1cc(CN2CCCn3cnc(CN4CCCC4=O)c3C2)cn1,-11.95
8,CN(C)C(=O)N1CCN(Cc2ccc3occc3c2)[C@H]2CS(=O)(=O)C[C@H]21,-2.327
9,Cc1c(C)n(CC(O)CN2CCC(O)CC2)c2c(Cl)cccc12 (stereo not drawn),9.661
10,Cc1nc(CNC2CCCN(c3cccnn3)C2)no1 (stereo not drawn),0.4362
11,O=C(CN1CCc2c(ncn2C2CC2)C1)NC1CCN(C2CC2)CC1,121.2
12,CSc1ccc(OC(C)C(=O)Nc2cc[nH]n2)cc1 (stereo not drawn),1.482
13,CN(Cc1cccnc1)Cc1cncc2c1CCN(c1ccccn1)C2.Cl.Cl.Cl,98.43
14,O=C1CCCCN1CCCNCc1cnc(C2CCC2)s1,-10.31
15,Cc1ccc(CNCC2CCN(CCO)CC2)cc1,-0.5522
16,CCOc1ccc(N(CCC#N)C(=O)c2ccc(OC)nc2)cc1,22.48
17,CC(C)c1nccn1CCCNC(=O)c1ccc(N(C)C)nc1,-4.813
18,O=C(O)C(F)(F)F.O=C([C@@H]1COC[C@H]2CN(C3CCCC3)C[C@H]21)N1CCC(F)CC1,-0.4691
19,COCC(=O)NC[C@H]1CC[C@H](c2ccnc3ncnn32)CC1,112
20,Cc1nc(C(=O)N2CCCC(n3cncn3)C2)cs1 (stereo not drawn),-4.147
21,O=C(C1CC1)N1CCc2nc(C3CCN(C(=O)C4CC4)C3)nc(O)c2C1 (stereo not drawn),98.35
22,CS(=O)(=O)NCCNC(=O)c1ccc(OCc2ccccc2)nc1,7.359

row,SMILES,Percent Effect [%]
1,CCNC(=O)c1ccnc(NCC2COc3cc(OC)ccc3C2)c1 (stereo not drawn),-7.933
2,Cc1cc(C)c2c(N(C)CC3CCN(CC(C)C)C3)ncnc2n1 (stereo not drawn),16
3,Cc1c(C(=O)O)sc2nc(C(F)(F)F)ccc12,-2.496
4,O=C(C1CCCN(C2CCOCC2)C1)N1CCc2ncccc2C1 (stereo not drawn),101.2
5,CCc1cc(CNC(=O)N(C2CC2)C(C)c2ccco2)[nH]n1 (stereo not drawn),-14.67
6,Cc1noc(CN2Cc3ccccc3CC2c2nnc(C)o2)n1 (stereo not drawn),1.632
7,c1cnc(N2CCO[C@H]3[C@H](OCCN4CCOCC4)CC[C@@H]32)nc1,4.128
8,O=C(Cc1ccc2c(c1)OCO2)N1CCN(c2ccncc2)CC1,-22.19
9,COc1ccc2c(c1)c(-c1nc(N(C)C)ncc1CN)cn2C,69.63
10,COc1ncc(NC(=O)c2ccco2)c(OC)n1,4.719
11,O=C(NC1CCCCC1)N1CCC(N2Cc3ncccc3C2=O)CC1,2.597
12,Cc1ccc(C(=O)N(Cc2cccc(F)c2)C2CC2)c(=O)[nH]1,-0.8552
13,CC(C)c1ccc(-n2ncc(C(=O)NCC3COC(C)(C)O3)c2N)cc1 (stereo not drawn),161.1
14,Cn1c(=O)c2cc(C(=O)NCCOc3ccccc3)ccc2n(C)c1=O,103.9
15,CCn1c(CN2CCCC2)nnc1C1CCN(Cc2cccnc2)CC1,-3.145
16,CC(C)CCN(C)C(=O)c1cnc2c(cnn2CC(C)C)c1,1.745
17,Cc1cc(C)nc(CCNC(=O)C(c2ccc(F)cc2)N(C)C)n1 (stereo not drawn),7.326
18,Cc1n[nH]cc1CNC(C)c1cccc(N2CCCC2=O)c1.Cl (stereo not drawn),3.207
19,COC1CCN(C(=O)Cn2ccc3ccccc32)CC1,0.3613
20,O[C@H]1[C@H](n2cc(-c3cncnc3)nn2)c2ccccc2C12CCNCC2,-31.96

# — ChEMBL document CHEMBL3988442, “University of Dundee, Small-Polar-MMV Screening Library” (2021)
